Results taken from PubChem BioAssay (NCATS).
Activity calls are given as the source filed them. Entries that show only a call come without a potency. Calls come from the whole dose curve; as a rule, active = well fitted inhibition curve with a large enough effect; inconclusive = small, poorly fitted or top-dose-only effect; inactive = flat fitted curve, though single readings scatter.

These molecules were tested on Nanoluciferase (engineered Oplophorus gracilirostris luciferase) (assay: Primary Nanoluciferase (NLuc) qHTS assay for identification of artifact compounds. (AID 1845222)). Conditions: NLuc-conditioned medium, Nano-Glo luminescence, 5 min; series mostly up to 54.1 µM.
Description: PI: Alexander Tropsha Ph.D.
UNC Eshelman School of Pharmacy
University of North Carolina, Chapel Hill, North Carolina
Hits from high-throughput screening (HTS) of chemical libraries are often false positives due to their interference with the assay detection technology. In response to this problem, we generated the largest publicly available library of chemical liabilities and developed a free webtool to predict HTS artifacts, both of which are described herein. More specifically, we generated, curated, and integrated HTS datasets for thiol reactivity, redox activity, and luciferase (firefly and nano) activity. Using these curated datasets, we developed and validated several Quantitative Structure-Interference Relationship (QSIR) models to predict nuisance behavior. […] These models were employed for virtual profiling of the National Center for Advancing Translational Science's (NCATS) in-house library, and 256 compounds for each assay were selected for the experimental validation of nuisance behavior. The BA for these external predictions ranged from 58 to 78% for compounds within the applicability domains of the models. […] The models developed in this study, along with aggregation models previously developed by our group (SCAM Detective) were implemented in "Liability Predictor," an online tool which may be used as part of chemical library design or for triaging HTS hits. Both the models and the curated datasets are publicly available at https://liability.mml.unc.edu/.
SEQUENCE No. (e.g., 1, 2, 3, etc.); […] (e.g., Cells, Incubation, Reagent, etc.); VALUE; DESCRIPTION.
1; Reagent; 2 uL; Nanoluciferase media.
2; Compounds and control; 16 nL; Kalypsis pin tool (Wako USA) equipped with a 1536-well pin head.
4; Reagent; 2 uL; Luciferase enzyme.
6; Detection; Luminescence, ViewLux microplate reader.
NOTES (numbers refer to Sequence numbers above)
1. Medium was collected from the culture flasks of NLuc-expressing S16 cells (80% confluent) prior to cell plating, filtered through a 0.22um filter, and frozen at -20C prior to use. Media was diluted (1:55) and 2 uL was dispensed into all wells of a 1536-well assay plate (solid-bottom white plate; Greiner Bio One, Monroe, NC).
2. A Wako Pin-tool (Wako Automation, Richmond, VA) was used to transfer 16 nL of compounds (consisting of 7-plates in qHTS format, final concentration range 18.3 nM to 114 uM) or control Cilnidipine (final concentration range 623 nM to 80 uM).
3. 15 min. incubation at room temperature protected from light.
4. 2 uL of NLuc substrate (1:100 in Nano-Glo luciferase buffer; Nano-Glo luminescence assay, Promega, Madison, WI) was dispensed for a final assay volume of 4 uL.
5. Plates were centrifuged (121xg, 15 seconds) and incubated for 5 minutes.
6. Samples were read for luminescence on a ViewLux CCD imager (PerkinElmer). Data were normalized to no-enzyme (0% activity) and no-inhibitor (DMSO; 100%) controls and the resulting percent inhibition data were fitted to a 4-parameter Hill equation using NCATS in-house software.
Potency is the fitted concentration of half-maximal effect.

SMILES	Potency
Cc1nc2n(c(=O)c1CCN1CCC(c3noc4cc(F)ccc34)CC1)CCC[C@H]2O	inactive
Cc1onc(-c2c(Cl)cccc2Cl)c1C(=O)N[C@@H]1C(=O)N2[C@@H]1SC(C)(C)[C@@H]2C(=O)O	inactive
CC(=O)OCC(=O)[C@@]1(O)CC[C@H]2[C@@H]3CCC4=CC(=O)C=C[C@]4(C)[C@H]3[C@@H](O)C[C@@]21C	inactive
Cc1ccc(Nc2c(F)cccc2Cl)c(CC(=O)O)c1	inactive
CN1C(CCl)Nc2cc(Cl)c(S(N)(=O)=O)cc2S1(=O)=O (configuration not stated)	inactive
COc1ccc(CN2CCN(C(c3ccc(F)cc3)c3ccc(F)cc3)CC2)c(OC)c1OC	inactive
CC(=O)OCC(=O)[C@@]1(O)[C@H](C)C[C@H]2[C@@H]3CCC4=CC(=O)C=C[C@]4(C)[C@@]3(F)[C@@H](O)C[C@@]21C	inactive
NC(=NCCCCCCN=C(N)/N=C(\N)Nc1ccc(Cl)cc1)/N=C(\N)Nc1ccc(Cl)cc1	inactive
O=c1[nH]c(=O)n([C@H]2CCCO2)cc1F	inactive
CC(CCc1ccccc1)NCC(O)c1ccc(O)c(C(N)=O)c1 (configuration not stated)	inactive
Cc1cc2c(cc1CC(=O)c1sccc1S(=O)(=O)Nc1onc(C)c1Cl)OCO2	16.9 µM (active)
Cc1ccc(C(=O)C(C)CN2CCCCC2)cc1 (configuration not stated)	inactive
C#C[C@]1(OC(C)=O)CC[C@H]2[C@@H]3CCC4=C[C@@H](OC(C)=O)CC[C@@H]4[C@H]3CC[C@@]21C	inactive
CC(C)(C)NC(=O)[C@@H]1CN(Cc2cccnc2)CCN1C[C@@H](O)C[C@@H](Cc1ccccc1)C(=O)N[C@H]1c2ccccc2C[C@H]1O	inactive
COc1cccc(OC)c1C(=O)N[C@@H]1C(=O)N2[C@@H]1SC(C)(C)[C@@H]2C(=O)O	inactive
CCCCS(=O)(=O)N[C@@H](Cc1ccc(OCCCCC2CCNCC2)cc1)C(=O)O	inactive
Nc1ccn([C@@H]2O[C@H](CO)[C@@H](O)C2(F)F)c(=O)n1	inactive
O=C(OCCOCCO)c1ccccc1Nc1cccc(C(F)(F)F)c1	inactive
CN1[C@@H]2CC[C@H]1CC(OC(=O)c1c[nH]c3ccccc13)C2 (some centres not stated)	inactive
CC(=O)O[C@]1(C(C)=O)CC[C@H]2[C@@H]3C[C@H](C)C4=CC(=O)CC[C@]4(C)[C@H]3CC[C@@]21C	inactive
OC[C@H]1O[C@H](O[C@]2(CCl)O[C@H](CCl)[C@@H](O)[C@@H]2O)[C@H](O)[C@@H](O)[C@H]1Cl	inactive
CN1CCN(C(c2ccccc2)c2ccccc2)CC1	inactive
CN(C)CCCOc1nn(Cc2ccccc2)c2ccccc12	inactive
CC(C)(C)CC(C)(C)c1ccc(OCCOCC[N+](C)(C)Cc2ccccc2)cc1	inactive
CC(C)n1nc(-c2cc3cc(O)ccc3[nH]2)c2c(N)ncnc21	inactive
COC(=O)CCc1ccc(OCC(O)CNC(C)C)cc1 (configuration not stated)	inactive
Cc1ccccc1C(=O)Nc1ccc(C(=O)N2CCCC(N(C)C)c3ccccc32)cc1 (configuration not stated)	inactive
